From PubChem
FECH block: inhibitors of human ferrochelatase, primary screen, biochemical, purified FECH, Ni-mesoporphyrin absorbance | Ni-mesoporphyrin absorbance 550 nm | hit rate 3.3% among 20,000 | AID 1671448, 2021 | calls only at 10 µM (by protocol);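 active = enzyme reaction rate more than 3 SD below the solvent-only control wells on the same plate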;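 note: lower slope than DMSO wells means FECH inhibition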
Target sequence (P22830 whole entry, looked up): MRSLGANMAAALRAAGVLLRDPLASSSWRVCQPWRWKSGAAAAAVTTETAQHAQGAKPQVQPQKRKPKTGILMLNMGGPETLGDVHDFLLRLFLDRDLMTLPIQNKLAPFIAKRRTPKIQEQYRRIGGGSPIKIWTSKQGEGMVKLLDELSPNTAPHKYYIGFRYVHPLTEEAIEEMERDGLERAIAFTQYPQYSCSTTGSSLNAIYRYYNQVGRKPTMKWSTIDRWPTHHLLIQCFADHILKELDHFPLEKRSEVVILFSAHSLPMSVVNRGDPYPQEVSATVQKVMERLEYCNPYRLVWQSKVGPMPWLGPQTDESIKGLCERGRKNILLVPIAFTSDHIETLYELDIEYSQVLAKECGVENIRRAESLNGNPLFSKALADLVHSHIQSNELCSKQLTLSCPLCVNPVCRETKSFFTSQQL
An asterisk follows results filed as active; i = inactive; + = active, no number. The full list was thinned out, with hits kept by preference.

SMILES | FECH block
Cc1ccc(NCc2cc(=O)n3[nH]c(NCc4ccccc4)nc3n2)cc1C | i
C=C(C)[C@@H]1CC=C(CN2CCC(NS(C)(=O)=O)CC2)CC1 | i
CCCOCCn1cc(C2CC=CCC2)nn1 (centres undefined) | i
CCc1c(C)nc2ncnn2c1Sc1ccc(NC(=O)Nc2ccc3c(c2)OCCO3)cc1 | +
CCC(NC(=O)c1ccccc1-n1cncn1)c1ccnn1C (centres undefined) | i
Cc1nc(C(C)C)sc1C(=O)NCc1ccc2c(c1)OCCCO2 | i
CCc1c(C)nc2ncnn2c1Sc1ccccc1NC(=O)c1ccc(OC)cc1 | i
O=C(NCCCN1CCOCC1)c1ccc(CN2C(=O)CCn3nc(-c4ccccc4)cc32)cc1 | i
COc1cc2c(cc1-c1nccn1-c1ccc3nc(CO)[nH]c3c1)CCC2 | i
CCn1cc(-c2cccc(CN3CCOCC3)c2)c(C)n1 | i
O=C(NCC1CCCCO1)c1ccc(CSc2ccccn2)cc1 (centres undefined) | i
CCCc1cc(=O)n2[nH]c(CNc3cccc(C)c3)nc2n1 | +
Cc1cccc2oc(CNC(=O)C(c3cccc(F)c3)N(C)C)nc12 (centres undefined) | i
O=C(NC1CC1)c1nc[nH]c1C(=O)NC1CCCCNC1=O (centres undefined) | +
CCCC(C)CN1CCC(n2cc(-c3ccccc3)nn2)CC1 (centres undefined) | i
CCc1ccc2c(c1)-c1ccccc1S(=O)(=O)N2CC(=O)Nc1ccccc1Oc1ccccc1 | i
O=C(CN1CCCN(Cc2ccc(Cl)cc2)S1(=O)=O)Nc1ccc(F)cc1 | i
CCN1CCN(C(=O)c2ccc3oc(=O)n(Cc4ccc(C)cc4)c3c2)CC1 | i
CC(C(=O)NCc1cn[nH]c1-c1cccs1)n1cnc2ccccc21 (centres undefined) | i
O=S(=O)(NCCn1c(C(F)(F)F)nc2cccnc21)c1cccc(Cl)c1 | i
CC(C)(C)CNC(=O)c1nc[nH]c1C(=O)NCc1ccccc1 | i
Cc1ccc(C2CCCN2C(=O)c2nc3nc(C)cc(C(F)F)n3n2)cc1 (centres undefined) | i
COc1cccc(NCc2cc(=O)n3[nH]c(-c4ccccc4C)nc3n2)c1 | +
CCOc1ccccc1NC(=O)CN1CCN(Cc2ccccc2C)S1(=O)=O | +
CCc1noc(CN(CC)C(=O)c2ccccc2N2CCCC2)n1 | i
SMILES | FECH block
CC1=NN(CC(=O)N(C)C(C)Cc2ncccc2C)CC1 (centres undefined) | i
Cc1ccc(N(Cc2nc3nc(C)cc(C)n3n2)C(=O)C2CCCCC2)cc1 | i
Cc1ccc(NC2(C(=O)NCc3c(C)n[nH]c3C)CCCC2)cc1 | i
Cc1cnccc1C(=O)N1CCc2c(c(C(=O)O)nn2CCN(C)C)C1 | i
CCN1C(SCC(=O)Nc2ccc(F)c(Cl)c2)=NS(=O)(=O)c2ccccc21 | +
COc1cccc2c1OCCCN(C(C)C(=O)NC1CCCC1)C2 (centres undefined) | i
c1ccc(OCCn2cnc(-c3ccccc3)c2-c2ncc[nH]2)cc1 | i
Cc1cccc(-c2cc(Nc3ccccc3)nc(C)n2)c1 | i
Cc1ccccc1CCNC(=O)c1cc2n(n1)CC(C)(C(=O)NCc1ccc(F)cc1)N(C)C2=O (centres undefined) | i
CCCC(=O)Nc1nc2n(n1)C(c1c(F)cccc1Cl)C=C(c1ccc(Cl)cc1)N2 (centres undefined) | i
Cc1ccc(Cn2c(CNC(=O)c3ccncc3)nc3cccnc32)cc1 | i
CCc1c(C)nc2ncnn2c1Sc1ccc(NC(=O)c2ccccc2OC)cc1 | +
CCn1c(C2CCCN(C(=O)c3c(C)[nH]c(C(C)=O)c3C)C2)nn(C)c1=O (centres undefined) | i
Cn1c(CCc2ccccc2NC(=O)C2CCCN(S(=O)(=O)N3CCCC3)C2)nc2ccccc21 (centres undefined) | i
Cc1cccc(C)c1NCc1cc(=O)n2[nH]c(NCc3ccccc3)nc2n1 | i
CCn1ccnc1CN(C)C(C)C(=O)N(C)C (centres undefined) | i
Cc1ccc(-c2cc(N3CCN(S(=O)(=O)c4c(C)noc4C)CC3)ncn2)cc1 | i
Cc1cccc(C(=O)Nc2cccc(OCc3cc(=O)n4ccc(C)cc4n3)c2)c1 | i
COc1ccc(Nc2nc(N3CCCCC3)nc3c2cnn3-c2ccccc2)cc1 | i
Cc1ccc(NCc2cc(=O)n3[nH]c(NCc4ccccc4Cl)nc3n2)cc1 | +
c1cc2c(cc1-n1cnnc1)N1CCN=C1S2 | i
CC(C)CC(=O)Nc1nc2n(n1)C(c1ccccc1Cl)C=C(c1ccccc1)N2 (centres undefined) | i
CN(C)C1CCCN(C(=O)c2cccc(Oc3ccccc3)c2)CC1 (centres undefined) | i
CCCc1nc(C(=O)N2CCCC3(C2)C(=O)N(C)c2ccccc23)cs1 (centres undefined) | i
CS(=O)(=O)c1ccc(-c2nccc(C3CCCC3)n2)cc1 | i
O=C(NCCc1c[nH]c2ccccc12)c1nc[nH]c1C(=O)NCc1ccccc1 | +
Cc1ccc(NC(=O)CSc2cc(N3CCCCC3)ncn2)cc1F | i
CCOC(=O)CNS(=O)(=O)c1cc(N2C(=O)CCS2(=O)=O)ccc1C | +
